Data on six sequences can be found in PMC5349851, “Combinatorial bZIP dimers display complex DNA-binding specificity landscapes”.

Some targets named below: FOS;ATF2 (Homo sapiens;Homo sapiens, UniProt P01100;P15336 128-201;343-417, |); FOS;DBP (Homo sapiens;Homo sapiens, UniProt P01100;Q10586 128-201;246-324, |); ATF5;CEBPA (Homo sapiens;Homo sapiens, UniProt Q9Y2D1;P49715 199-275;273-345, |); ATF5;JUN (Homo sapiens;Homo sapiens, UniProt Q9Y2D1;P05412 199-275;243-316, |); DDIT3;CEBPG (Homo sapiens;Homo sapiens, UniProt P35638;P53567 88-169;52-130, |); MAFB;ATF4 (Homo sapiens;Homo sapiens, UniProt Q9Y5Q3;P18848 212-305;269-346, |); BATF2;JUN (Homo sapiens;Homo sapiens, UniProt Q8N1L9;P05412 8-85;243-316, |); BATF2;ATF4 (Homo sapiens;Homo sapiens, UniProt Q8N1L9;P18848 8-85;269-346, |); JUNB;FOS (Homo sapiens;Homo sapiens, UniProt P17275;P01100 259-332;128-201, |); JUNB;NFE2L1 (Homo sapiens;Homo sapiens, UniProt P17275;Q14494 259-332;609-725, |).

Assay in all cases: SELEX-seq (CSI, HT-SELEX, round 3); SELEX-seq: 1x PBS (10 mM phosphate, 137 mM NaCl, 2.7 mM KCl) pH 7.6, 2.5 mM DTT, 50 ng/ul poly dI-dC, 0.1% BSA, 50 nM biotinylated bZIP (1:3 with partner for heterodimers), 100 nM library, room temperature, 1 h, 3 rounds; high values mean tight binding
Conditions in all cases: protein: recombinant;recombinant; copies: 1;1; dsDNA, one strand shown

Another test deals with T1, ATF5;CEBPG (Homo sapiens;Homo sapiens, UniProt Q9Y2D1;P53567 199-275;52-130, |).
T1 sequence 1: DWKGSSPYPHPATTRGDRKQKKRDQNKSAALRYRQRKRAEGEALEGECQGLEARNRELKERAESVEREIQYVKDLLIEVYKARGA
T1 sequence 2: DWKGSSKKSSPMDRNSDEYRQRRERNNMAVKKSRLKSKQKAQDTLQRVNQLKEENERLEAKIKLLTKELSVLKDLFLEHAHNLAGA

The target in a further test is T2, ATF5;BATF3 (Homo sapiens;Homo sapiens, UniProt Q9Y2D1;Q9NR55 199-275;26-99, |).
T2 sequence 1: T1 sequence 1
T2 sequence 2: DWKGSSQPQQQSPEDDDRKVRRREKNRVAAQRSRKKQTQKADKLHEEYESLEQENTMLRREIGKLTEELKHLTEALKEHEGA

The next test concerns the target T3, BATF2;ATF3 (Homo sapiens;Homo sapiens, UniProt Q8N1L9;P18847 8-85;77-150, |).
T3 sequence 1: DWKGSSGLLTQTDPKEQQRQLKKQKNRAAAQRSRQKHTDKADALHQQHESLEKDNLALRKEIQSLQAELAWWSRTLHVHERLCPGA
T3 sequence 2: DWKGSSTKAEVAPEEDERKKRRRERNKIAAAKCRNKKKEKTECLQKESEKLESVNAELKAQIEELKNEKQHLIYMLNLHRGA

The next test has as its target T4, BATF3;NFIL3 (Homo sapiens;Homo sapiens, UniProt Q9NR55;Q16649 26-99;64-134, |).
T4 sequence 1: T2 sequence 2
T4 sequence 2: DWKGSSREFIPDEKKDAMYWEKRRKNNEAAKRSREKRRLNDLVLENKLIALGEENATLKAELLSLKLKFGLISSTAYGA

For a further test, the target named is T5, CEBPE;CEBPE (Homo sapiens;Homo sapiens, UniProt Q15744;Q15744 195-267;195-267, |).
T5 sequence 1: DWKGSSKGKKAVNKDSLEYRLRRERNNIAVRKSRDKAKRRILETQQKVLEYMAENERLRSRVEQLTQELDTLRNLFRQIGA
T5 sequence 2: T5 sequence 1

A further test concerns the target T6, JUNB;CEBPE (Homo sapiens;Homo sapiens, UniProt P17275;Q15744 259-332;195-267, |).
T6 sequence 1: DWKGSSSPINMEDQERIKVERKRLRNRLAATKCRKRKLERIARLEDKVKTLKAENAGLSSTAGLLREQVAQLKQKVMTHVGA
T6 sequence 2: T5 sequence 1

In a further test the target is T7, JUNB;BATF (Homo sapiens;Homo sapiens, UniProt P17275;Q16520 259-332;17-90, |).
T7 sequence 1: T6 sequence 1
T7 sequence 2: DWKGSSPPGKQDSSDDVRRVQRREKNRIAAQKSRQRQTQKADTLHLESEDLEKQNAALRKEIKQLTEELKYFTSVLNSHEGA

In the next test the target is T8, JUNB;FOSL1 (Homo sapiens;Homo sapiens, UniProt P17275;P15407 259-332;96-169, |).
T8 sequence 1: T6 sequence 1
T8 sequence 2: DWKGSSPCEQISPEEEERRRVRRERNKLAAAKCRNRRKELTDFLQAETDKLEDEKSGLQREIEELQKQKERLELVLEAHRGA

In another test the target is T9, JUNB;NFE2 (Homo sapiens;Homo sapiens, UniProt P17275;Q16621 259-332;221-337, |).
T9 sequence 1: T6 sequence 1
T9 sequence 2: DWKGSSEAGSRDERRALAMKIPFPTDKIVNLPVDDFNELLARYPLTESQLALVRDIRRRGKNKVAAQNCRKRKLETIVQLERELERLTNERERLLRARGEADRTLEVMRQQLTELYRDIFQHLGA

The target in a further test is T10, JUNB;HLF (Homo sapiens;Homo sapiens, UniProt P17275;Q16534 259-332;216-293, |).
T10 sequence 1: T6 sequence 1
T10 sequence 2: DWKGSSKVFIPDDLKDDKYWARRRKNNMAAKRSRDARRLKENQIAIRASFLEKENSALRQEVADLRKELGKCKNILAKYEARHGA

BATF2;JUN, sequence (P05412 other isoform, or with tags, fused parts or gaps |): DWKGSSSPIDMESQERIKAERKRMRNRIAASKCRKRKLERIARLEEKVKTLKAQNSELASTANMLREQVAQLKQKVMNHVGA
ATF5;JUN, sequence (P05412 other isoform, or with tags, fused parts or gaps |): as above
JUNB;FOS, sequence (P01100 other isoform, or with tags, fused parts or gaps |): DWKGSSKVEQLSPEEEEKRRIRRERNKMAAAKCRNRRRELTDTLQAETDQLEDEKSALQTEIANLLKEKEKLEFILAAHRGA
FOS;ATF2, sequence (P01100 other isoform, or with tags, fused parts or gaps |, chain 1 of 2): as the sequence (P01100 other isoform, or with tags, fused parts or gaps |) above
FOS;ATF2, sequence (P15336 other isoform, or with tags, fused parts or gaps |, chain 2 of 2): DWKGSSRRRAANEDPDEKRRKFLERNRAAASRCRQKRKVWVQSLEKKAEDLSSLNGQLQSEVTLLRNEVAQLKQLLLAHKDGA
FOS;DBP, sequence (P01100 other isoform, or with tags, fused parts or gaps |): as the sequence (P01100 other isoform, or with tags, fused parts or gaps |) above
BATF2;ATF4, sequence (P18848 other isoform, or with tags, fused parts or gaps |, chain 2 of 2, one chain of several): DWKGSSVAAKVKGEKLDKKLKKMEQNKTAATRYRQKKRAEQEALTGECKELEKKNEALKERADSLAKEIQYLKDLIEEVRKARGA
MAFB;ATF4, sequence (Q9Y5Q3 other isoform, or with tags, fused parts or gaps |, chain 1 of 2): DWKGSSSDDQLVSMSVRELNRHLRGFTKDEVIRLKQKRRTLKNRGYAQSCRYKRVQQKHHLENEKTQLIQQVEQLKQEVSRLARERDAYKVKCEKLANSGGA
MAFB;ATF4, sequence (P18848 other isoform, or with tags, fused parts or gaps |, chain 2 of 2): as the sequence (P18848 other isoform, or with tags, fused parts or gaps |, chain 2 of 2, one chain of several) above
JUNB;NFE2L1, sequence (Q14494 other isoform, or with tags, fused parts or gaps |): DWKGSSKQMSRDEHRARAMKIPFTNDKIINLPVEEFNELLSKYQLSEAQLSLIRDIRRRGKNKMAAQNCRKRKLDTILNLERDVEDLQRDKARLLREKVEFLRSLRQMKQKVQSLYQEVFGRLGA
DDIT3;CEBPG, sequence (P35638 other isoform, or with tags, fused parts or gaps |): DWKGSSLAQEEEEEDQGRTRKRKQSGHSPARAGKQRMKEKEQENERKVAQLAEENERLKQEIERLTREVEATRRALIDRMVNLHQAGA

As for CCTGACGTCA, the binding signal with FOS;ATF2 is 0.00727 relative CSI intensity (max = 1); in the test with FOS;DBP it was 0.057 relative CSI intensity (max = 1); with ATF5;CEBPG, 0.072 relative CSI intensity (max = 1); in the test with ATF5;CEBPA, 0.0673 relative CSI intensity (max = 1); with ATF5;JUN, 0.288 relative CSI intensity (max = 1); in the test with ATF5;BATF3, 0.0107 relative CSI intensity (max = 1). Further, the binding signal was 0.0315 relative CSI intensity (max = 1) in the test with DDIT3;CEBPG; 0.182 relative CSI intensity (max = 1) in the test with MAFB;ATF4; 0.00318 relative CSI intensity (max = 1) with BATF2;ATF3; 0.0191 relative CSI intensity (max = 1) with BATF2;JUN; 0.0186 relative CSI intensity (max = 1) with BATF2;ATF4; 0.00724 relative CSI intensity (max = 1) with BATF3;NFIL3. Moreover, the binding signal with CEBPE;CEBPE was 0.00701 relative CSI intensity (max = 1); with JUNB;CEBPE, 0.00962 relative CSI intensity (max = 1); in the test with JUNB;BATF, 0.0101 relative CSI intensity (max = 1); with JUNB;FOSL1, 0.00464 relative CSI intensity (max = 1); with JUNB;FOS, 0.00331 relative CSI intensity (max = 1); with JUNB;NFE2 it was 0.0277 relative CSI intensity (max = 1). For the same sequence, the binding signal is 0.0112 relative CSI intensity (max = 1) with JUNB;NFE2L1 and 0.00417 relative CSI intensity (max = 1) in the test with JUNB;HLF.

As to ATGACGGAAT, the binding signal with FOS;DBP is 0.0179 relative CSI intensity (max = 1); with ATF5;CEBPG it was 0.0428 relative CSI intensity (max = 1); with ATF5;CEBPA, 0.0438 relative CSI intensity (max = 1); in the test with DDIT3;CEBPG it was 0.0328 relative CSI intensity (max = 1); in the test with MAFB;ATF4 it was 0.014 relative CSI intensity (max = 1); with BATF2;JUN, 0.00635 relative CSI intensity (max = 1). The binding signal in the test with BATF3;NFIL3 is 0.0076 relative CSI intensity (max = 1); in the test with CEBPE;CEBPE, 0.00629 relative CSI intensity (max = 1); in the test with JUNB;CEBPE, 0.00513 relative CSI intensity (max = 1); with JUNB;BATF, 0.002 relative CSI intensity (max = 1); with JUNB;NFE2, 0.0241 relative CSI intensity (max = 1); with JUNB;NFE2L1, 0.0118 relative CSI intensity (max = 1). Moreover, the binding signal with JUNB;HLF was 0.00331 relative CSI intensity (max = 1).

As for ATGACGCAAT, the binding signal with FOS;ATF2 was 0.00209 relative CSI intensity (max = 1); with FOS;DBP it was 0.194 relative CSI intensity (max = 1); in the test with ATF5;CEBPG it was 0.902 relative CSI intensity (max = 1); with ATF5;CEBPA, 0.864 relative CSI intensity (max = 1); in the test with ATF5;JUN it was 0.0554 relative CSI intensity (max = 1); in the test with ATF5;BATF3, 0.00351 relative CSI intensity (max = 1). In addition, the binding signal in the test with DDIT3;CEBPG is 0.339 relative CSI intensity (max = 1); with MAFB;ATF4 it was 0.0526 relative CSI intensity (max = 1); with BATF2;ATF3, 0.00454 relative CSI intensity (max = 1); with BATF2;JUN, 0.0567 relative CSI intensity (max = 1); with BATF2;ATF4 it was 0.0339 relative CSI intensity (max = 1); with BATF3;NFIL3, 0.0474 relative CSI intensity (max = 1). Further, the binding signal with CEBPE;CEBPE was 0.259 relative CSI intensity (max = 1); with JUNB;CEBPE, 0.333 relative CSI intensity (max = 1); with JUNB;BATF, 0.00832 relative CSI intensity (max = 1); with JUNB;FOSL1, 0.00312 relative CSI intensity (max = 1); with JUNB;FOS, 0.00347 relative CSI intensity (max = 1); with JUNB;NFE2, 0.344 relative CSI intensity (max = 1). For the same sequence, the binding signal with JUNB;NFE2L1 was 0.169 relative CSI intensity (max = 1); with JUNB;HLF it was 0.176 relative CSI intensity (max = 1).

Consider ATGACGTAAT, for which the binding signal with FOS;ATF2 is 0.133 relative CSI intensity (max = 1); with FOS;DBP, 0.614 relative CSI intensity (max = 1); in the test with ATF5;CEBPG, 0.502 relative CSI intensity (max = 1); with ATF5;CEBPA it was 0.488 relative CSI intensity (max = 1); with ATF5;JUN it was 0.289 relative CSI intensity (max = 1); with ATF5;BATF3, 0.0199 relative CSI intensity (max = 1). The binding signal in the test with DDIT3;CEBPG was 0.437 relative CSI intensity (max = 1); in the test with MAFB;ATF4, 0.108 relative CSI intensity (max = 1); in the test with BATF2;ATF3 it was 0.00842 relative CSI intensity (max = 1); with BATF2;JUN, 0.116 relative CSI intensity (max = 1); with BATF2;ATF4 it was 0.119 relative CSI intensity (max = 1); with BATF3;NFIL3 it was 0.178 relative CSI intensity (max = 1). For the same sequence, the binding signal is 0.0888 relative CSI intensity (max = 1) in the test with CEBPE;CEBPE; 0.0862 relative CSI intensity (max = 1) in the test with JUNB;CEBPE; 0.0325 relative CSI intensity (max = 1) with JUNB;BATF; 0.017 relative CSI intensity (max = 1) with JUNB;FOSL1; 0.00946 relative CSI intensity (max = 1) with JUNB;FOS; 0.12 relative CSI intensity (max = 1) with JUNB;NFE2. Also, the binding signal was 0.116 relative CSI intensity (max = 1) with JUNB;NFE2L1 and 0.537 relative CSI intensity (max = 1) with JUNB;HLF.

ATGATGCAAT: the binding signal is 0.0452 relative CSI intensity (max = 1) with FOS;DBP; 0.687 relative CSI intensity (max = 1) in the test with ATF5;CEBPG; 0.756 relative CSI intensity (max = 1) with ATF5;CEBPA; 0.0503 relative CSI intensity (max = 1) with ATF5;JUN; 0.00117 relative CSI intensity (max = 1) in the test with ATF5;BATF3; 0.574 relative CSI intensity (max = 1) with DDIT3;CEBPG. Also, the binding signal was 0.0202 relative CSI intensity (max = 1) with MAFB;ATF4; 0.003 relative CSI intensity (max = 1) with BATF2;ATF3; 0.00706 relative CSI intensity (max = 1) with BATF2;JUN; 0.0322 relative CSI intensity (max = 1) with BATF2;ATF4; 0.0307 relative CSI intensity (max = 1) with BATF3;NFIL3; 0.139 relative CSI intensity (max = 1) with CEBPE;CEBPE. In addition, the binding signal with JUNB;CEBPE is 0.314 relative CSI intensity (max = 1); with JUNB;NFE2 it was 0.116 relative CSI intensity (max = 1); with JUNB;NFE2L1, 0.0453 relative CSI intensity (max = 1).

For ATGACGTCAT, the binding signal in the test with FOS;ATF2 is 1 relative CSI intensity (max = 1); in the test with FOS;DBP, 0.887 relative CSI intensity (max = 1); in the test with ATF5;CEBPG, 0.529 relative CSI intensity (max = 1); in the test with ATF5;CEBPA it was 0.516 relative CSI intensity (max = 1); with ATF5;JUN it was 0.742 relative CSI intensity (max = 1); with ATF5;BATF3, 0.681 relative CSI intensity (max = 1). For the same sequence, the binding signal with DDIT3;CEBPG is 1 relative CSI intensity (max = 1); in the test with MAFB;ATF4, 0.336 relative CSI intensity (max = 1); in the test with BATF2;ATF3, 0.0121 relative CSI intensity (max = 1); with BATF2;JUN, 0.299 relative CSI intensity (max = 1); with BATF2;ATF4, 0.216 relative CSI intensity (max = 1); with BATF3;NFIL3 it was 0.218 relative CSI intensity (max = 1). For the same sequence, the binding signal with CEBPE;CEBPE was 0.0521 relative CSI intensity (max = 1); in the test with JUNB;CEBPE, 0.104 relative CSI intensity (max = 1); with JUNB;BATF, 0.784 relative CSI intensity (max = 1); in the test with JUNB;FOSL1, 0.3 relative CSI intensity (max = 1); in the test with JUNB;FOS it was 0.188 relative CSI intensity (max = 1); with JUNB;NFE2, 1 relative CSI intensity (max = 1). The binding signal with JUNB;NFE2L1 and with JUNB;HLF was 1 relative CSI intensity (max = 1) throughout.
